An excerpt weighted towards active compounds, which were near 1.2% of everything screened.
Vc quorum ag – induces V. cholerae light production without autoinducers | AID 588436 | activation, % at 18.7 µM | 0.16% of 350,000 active | V. cholerae BH1578 lux reporter, luminescence, 6 h; in the data active = activation mostly above about 9.7%, no sharp cut-off; inconclusive = no clear call, values can overlap the other calls; inactive = mostly below about 3.7%
PfHsp40 rescue – compounds rescuing yeast from Plasmodium falciparum HSP40 toxicity; growth rescue, % at 12.5 µM; 0.68% of 340,000 active; S. cerevisiae expressing PfHsp40, growth rescue, ATP luminescence; in the data active = growth rescue above about 28%, passing the limit was not always enough; inconclusive = no clear call, values can overlap the other calls;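 also: yeast W303a lacking pdr1 and pdr3 grown in galactose medium; growth measured after three days at 30 °C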
Sa RN4220 lethal – S. aureus RN4220 growth inhibition; OD600, 16 h; inhibition, % (no concentration beside the values); 0.33% of 330,000 active; AID 1259311; in the data active = inhibition above about 85%;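 also: plate controls were untreated cells for no effect and reference antibiotic for full effect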
ugtP null kill – growth inhibition of S. aureus ugtP deletion strain. 0.54% of 330,000 active. growth inhibition, % (no concentration beside the values). S. aureus RN4220 ugtP deletion, OD600 growth, 16 h; in the data active = growth inhibition above about 68%;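 also: plate controls were untreated wells for no effect and antibiotic for full effect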
Mtb betalactam – beta-lactam sensitization of Mtb H37Rv; M. tuberculosis H37Rv growth with meropenem, percent inhibition; AID 434955; inhibition, % at 25 µM; 0.27% of 330,000 active; call rule not given here;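 also: growth measured after seven days incubation then overnight dye step; 0% = bacteria only wells and 100% = bacteria with antibiotic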
An asterisk follows results filed as active; i = inactive; ? = inconclusive; . = not tested or not shown.

SMILES	Vc quorum ag	PfHsp40 rescue	Sa RN4220 lethal	ugtP null kill	Mtb betalactam
COc1ccc([N+](=O)[O-])c(S(=O)(=O)c2ccccc2)n1	i	.	42	96*	56
O/N=C(\c1ccc(Cl)cc1)c1cc2ccccc2o1	-3	641*	.	.	1
COc1ccc2c(c1O)C(=O)c1ccccc1C2=O	.	.	.	.	-6
O=C(O)CSc1cc(NS(=O)(=O)c2cccc([N+](=O)[O-])c2)c2ccccc2c1O	0	96*	20	2	.
Oc1c(C(Nc2ccccn2)c2cccnc2)cc(Cl)c2cccnc12 (stereo unspecified)	i	318*	22	-10	-2
CC(=O)NC(c1ccco1)c1cc(Cl)c2cccnc2c1O (stereo unspecified)	0	.	.	.	.
CC1CCC(CN2C(Nc3ccccc3)=NCC2C)CC1 (stereo unspecified)	.	.	3	-9	.
COc1ccc2c(c1)OC[C@H]1[C@H]2N2C(=O)c3cc(OC)c(OC)cc3NC(=O)[C@@]2(C)[C@H]1c1ccccc1	-1	44*	.	.	96
NC(=O)C(=NOC(=O)c1ccco1)c1nc(-c2ccc(Br)cc2)cs1	.	.	-3	93*	.
CCCc1cc(-c2n[nH]c(=S)n2-c2cccc(C)c2)cs1	0	68*	0	26	4
COc1ccc(Nc2nc(N)nc(CSc3n[nH]c(-c4ccccc4)n3)n2)cc1	0	-1	3	-6	-15
Oc1c(CN2CCN(c3ccccc3)CC2)cc(Br)c2cccnc12	i	1	19	-2	99
O=C(COCc1ccccc1)NC(Cc1ccc(O)cc1)C(=O)O (stereo unspecified)	.	.	3	-2	.
CC(=NNC(=O)c1cc(-c2cccs2)nc2ccccc12)c1ccccn1	.	.	6	-3	.
CCCCCn1c(=O)c(C(=O)Nc2ccccn2)c(O)c2ccccc21	0	1	100*	100*	-6
COc1cc(NC(=O)CSc2ccc(-c3ccccn3)nn2)cc(OC)c1	0	221*	1	-2	100
COc1ccc(Br)cc1C=NNc1ccc(S(=O)(=O)Nc2ccccc2C(=O)O)cc1[N+](=O)[O-]	.	.	100*	99*	.
COc1ccc(CNC(=O)C2CCN(C(=O)[C@@H](CC(C)C)NC(=O)OC(C)(C)C)CC2)cc1	17*	1	-20	2	.
CC(=NNC(=S)NCCc1ccccc1)c1ccc(Cl)cc1Cl	.	.	1	90*	.
S=C(NCc1ccccc1)Nc1ccc(Cl)cc1	0	1	-3	-1	1
COc1ccc(C(=O)Nc2ccc(OC)c([N+](=O)[O-])c2)cc1Br	29*	14	0	4	0
Fc1ccc2cnc(CCOC3CCCCO3)cc2c1 (stereo unspecified)	.	.	5	4	.
CCCN(CCC)S(=O)(=O)c1ccc(C(=O)Nc2nnc(-c3cccc(OC)c3)o2)cc1	0	-2	99*	100*	97
Cc1cc(C)c(S(=O)(=O)N2CCN(c3ccccn3)CC2)c(C)c1	i	53*	4	8	.
CC(=O)N/N=C/c1c(C)[nH]n(-c2ccccc2)c1=O	0	0	.	.	19
SMILES	Vc quorum ag	PfHsp40 rescue	Sa RN4220 lethal	ugtP null kill	Mtb betalactam
O=[N+]([O-])c1cc(Br)cc(/C=N/n2cnnc2)c1O	0	204*	.	.	10
CC1(c2ccccc2)CC(C)(C)N2C(=O)C(=C3SC(=S)NC3=O)c3cccc1c32 (stereo unspecified)	.	.	100*	100*	.
CCC(C)(C)n1nnnc1C(c1ccncc1)N1CCN(c2cccc(OC)c2)CC1 (stereo unspecified)	0	-2	6	10	2
CC(C)(C)C(=O)OC[N+](C)(C)CCOC(=O)C(O)(c1ccccc1)C1CCCC1 (stereo unspecified)	0	-1	12	4	-3
COc1cc(C=NNc2ccc(C(=O)O)cc2)cc(OC)c1OC	.	.	2	8	.
Cc1[nH]c(C(=O)NN=Cc2ccc(N(C)C)cc2)c(C)c1C(=O)NN=Cc1ccc(N(C)C)cc1	.	.	5	14	.
CN1C(=O)C2(C(C#N)=C(N)Oc3n[nH]c(-c4ccc(Cl)cc4)c32)c2ccccc21 (stereo unspecified)	0	0	98*	75	-1
CCOC(=O)C1C2COc3ccccc3C2N2C(=O)N(c3ccc(Br)cc3)C(=O)[C@]12C (stereo partly specified)	.	.	-1	-18	.
C[C@@H](N)C(=O)NC[C@H]1O[C@@H](n2cnc3c(N)ncnc32)[C@H](O)[C@@H]1O	1	-1	2	6	.
O=C1C(=C(c2ccccc2)c2ccccc2)Nc2ccccc21	i	78*	5	8	40
O=C(CN1CCN(c2ccccn2)CC1)Nc1ccccc1	i	26*	0	-2	1
O=C(N/N=C(\c1ccccc1)c1cccnc1)c1cccc(F)c1	0	315*	.	.	96
NC1=C(Cl)C(=O)c2ccccc2C1=O	i	-1	.	.	.
O=C(NN=Cc1cn(CC(=O)N2CCOCC2)c2ccccc12)c1cccnc1	.	.	1	-3	.
Nc1c(Cl)ncnc1NN=Cc1ccccn1	.	.	-3	-5	.
CCCSc1ccc(C2N[C@@](C)(C(=O)OC)C3C(=O)N(C)C(=O)C23)cc1 (stereo partly specified)	.	.	6	2	.
CCC(=O)N(C)CCc1cc2c(c(OC)c1C=NNC(=O)c1ccncc1)OCO2	.	.	2	-1	.
CC(NC(=O)c1nc[nH]c1C(=O)N1CCN(c2ccccc2)CC1)c1ccccc1 (stereo unspecified)	.	.	4	-3	.
Cc1ccc(C(=O)NNC(=S)NC(=O)c2ccccc2)cc1	0	17	36	16	98
NC1=C(Cl)C(=O)c2ccc(S(N)(=O)=O)cc2C1=O	-1	-1	99*	98*	.
CCN(CC)S(=O)(=O)c1cccc(C(=O)N/N=C/c2ccc(O)c(O)c2O)c1	0	202*	.	.	7
COc1cc(C(=O)NN=Cc2ccc3c(c2)c2ccccc2n3C)ccc1O	.	.	91*	86*	.
S=c1[nH]ncn1/N=C/c1cccc(Oc2ccccc2)c1	-1	106*	.	.	-15
Cc1cnc(C(=O)OCC(=O)Nc2ccc(Cl)cc2)cn1	i	-1	5	7	2
CC(NC1CCCCC1)=C(C#N)C(=O)NCCN1CCOCC1	.	.	4	4	.
SMILES	Vc quorum ag	PfHsp40 rescue	Sa RN4220 lethal	ugtP null kill	Mtb betalactam
COc1ccc2[nH]c3c(C)c4ccncc4c(C)c3c2c1	0	8	98*	96*	100
CCCCCCCCCCOC(=O)Cn1c(COc2cccc(C)c2)[n+](C)c2ccccc21	25	213*	.	.	71
c1ccc(-c2nnc(-c3ccccn3)nc2NC2CCCCC2)cc1	i	46*	97*	89	82
O=c1c2ccccc2c(-c2ccc(O)cc2)nn1-c1cccc(C(F)(F)F)c1	-3	240*	-4	-9	10
CCCCCC(=O)N1CC2(CC(c3cccc(NC(=O)CC(c4ccccc4)c4ccccc4)c3)=NO2)CC1C(N)=O (stereo unspecified)	.	.	-7	-5	.
Cc1ccc2c(c1)c(C1=c3ccccc3=NC1=O)c(O)n2C	0	1	98*	97*	99
CCOc1ccccc1C=NNC(=O)c1cc(C(C)C)[nH]n1	.	.	0	13	.
C=CCc1ccc(O)c(-c2ccc(O)c(CC=C)c2)c1	0	233*	-6	15	-2

Screens: PubChem, several laboratories
